A selection: hits, their analogues and other compounds. The true share with any hit is near 21%.
TDP1 cell CPT = DT40-hTDP1 cell growth loss with CPT; chicken DT40 Tdp1-/-;hTDP1 cells + 20 nM CPT, ATP luminescence, 48 h; 420,000 tested, 12% active; Potency, µM (doses to about 46.2 µM), without a hit: top-dose activity change, negative = growth inhibition, actives largely listed as inhibitors; further: potency means the concentration at half of the fitted maximal effect; nearly all actives have a fitted effect of over 55% in size
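Chicken DT40 Tdp1-/- cells complemented with human TDP1, 400 cells/well, exposed to compounds plus 20 nM camptothecin for at least 48 h at 37 C; viability read as ATP content by CellTiter-Glo luminescence.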
DT40 TDP1 no CPT = qHTS for Inhibitors of human tyrosyl-DNA phosphodiesterase 1 (TDP1): qHTS in cells in absence of CPT. DT40 Tdp1-/- hTDP1 cells, no CPT, ATP luminescence, 48 h. Potency, µM (top dose mostly 46.2 µM), for the others: at the top dose activity change, negative = growth inhibition, actives largely listed as inhibitors. 420,000 tested, 15% active. AID 686978, 2013; further: potency means the concentration at half of the fitted maximal effect; nearly all actives have a fitted effect of over 55% in size
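Compound effects on proliferation are scored in DT40 Tdp1-/-;hTDP1 cells in the absence of CPT. ATP levels (CellTiter-Glo luminescence) are recorded after a ≥48 hr, 37 °C incubation.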
RORgamma inh = blocks mouse ROR gamma transcriptional activity; P51450; Drosophila S2 Gal4-RORgamma UAS-luciferase reporter, 20 h; Potency, µM (doses to about 53.6 µM), without a hit: at the highest dose activity change, negative = inhibition, most hits filed as inhibitors; 310,000 tested, 5.4% active; further: potency means the concentration at half of the fitted maximal effect; nearly all actives have a fitted effect of over 60% in size
Target sequence (P51450 whole entry, looked up, the tested form may be a part): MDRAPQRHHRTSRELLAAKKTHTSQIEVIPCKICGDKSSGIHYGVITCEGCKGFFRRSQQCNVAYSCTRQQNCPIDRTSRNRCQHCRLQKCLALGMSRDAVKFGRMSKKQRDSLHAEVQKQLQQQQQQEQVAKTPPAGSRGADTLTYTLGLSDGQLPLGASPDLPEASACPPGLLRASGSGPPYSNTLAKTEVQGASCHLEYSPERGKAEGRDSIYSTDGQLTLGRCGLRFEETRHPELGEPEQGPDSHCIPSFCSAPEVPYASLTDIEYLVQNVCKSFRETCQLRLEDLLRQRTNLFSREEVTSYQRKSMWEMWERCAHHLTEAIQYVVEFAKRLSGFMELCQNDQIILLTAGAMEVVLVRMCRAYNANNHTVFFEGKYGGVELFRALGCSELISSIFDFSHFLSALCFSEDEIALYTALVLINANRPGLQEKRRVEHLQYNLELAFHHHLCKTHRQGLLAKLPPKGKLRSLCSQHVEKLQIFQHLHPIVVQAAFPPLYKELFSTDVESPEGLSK
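Luciferase reporter read in Schneider cells carrying Gal4-RORγ (mouse) and UAS-Photinus luciferase; cells given compound 1 h before 700 uM copper sulfate induction, then incubated 20 h at ambient temperature.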
IL1B secr inh = inflammasome signaling inhibition, IL-1 beta readout; THP-1 LPS/ATP IL-1B secretion, AlphaLISA, 16 h; stronger effect = lower value; activity change, % at 57.5 µM; 360,000 tested, 4.7% active; AID 743279; in the data active means activity change below about -50%; inconclusive means mostly about -30% to -49%
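THP-1 cells pretreated 1 hr with compounds (up to 57.5 uM final), then stimulated with LPS (250 ng/mL final) plus ATP (1.25 mM final); secreted IL-1B measured by AlphaLISA after 16 hr, decreased signal indicating inhibition.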
Gal4-VP16 FLuc = counter-screen for ROR gamma inhibitors: Gal4-VP16 reporter; Drosophila S2 Gal4-VP16 UAS-luciferase, luminescence, 20 h; Potency, µM (top dose mostly 53.6 µM), for the others: at the top dose activity, negative = inhibition, actives largely listed as inhibitors; 310,000 tested, 3.5% active; AID 2546;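 further: Gal4-VP16 expression switched on by copper sulfate through the metallothionein promoter; potency means the concentration at half of the fitted maximal effect; nearly all actives have a fitted effect of over 50% in size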
ELG1 DNA repair = blocks ELG1-dependent DNA repair in HEK293T cells; HEK293T ELG1-luciferase reporter, luminescence, 16 h; DNA damage induced by 5-fluorouridine; 330,000 tested, 2.3% active; Potency, µM (series often up to 46.1 µM), without a hit: top-dose activity change, negative = inhibition, actives largely listed as inhibitors; further: potency means the concentration at half of the fitted maximal effect; nearly all actives have a fitted effect of over 55% in size
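Overnight (16 hr) co-exposure of 2,000 cells/well to 5-fluorouridine and compound at 37 °C preceded detection. Luciferase was quantified via ONE-Glo luminescence; loss of signal denotes inhibition.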
An asterisk follows results filed as active; ? = inconclusive; / = no result shown; [ ] = remark or other dose. Unless noted, the call rests on the fitted dose curve; in most records, active means well fitted curve in the direction sought with a large enough effect; inconclusive means small, poorly fitted or top-dose-only effect, or another doubt; inactive means no such curve, though single readings can be large; an effect the other way counts as inactive or inconclusive. On the % scale 0 is the no-effect control and ±100 the full control effect.

SMILES	TDP1 cell CPT	DT40 TDP1 no CPT	RORgamma inh	IL1B secr inh	Gal4-VP16 FLuc	ELG1 DNA repair
Cc1[nH]c2ccc(F)cc2c1CCN(Cc1cccnc1)C(=S)Nc1cccc(F)c1	?	-54%	-34%	-15	-8%	?
CCOc1ccc2nc(NC(=O)CS(=O)(=O)c3ccc(Cl)cc3)sc2c1	?	16µM*	/	/	/	/
CC(=O)Nc1ccc(C(=O)CSc2nnc(-c3ccccc3F)n2CCc2ccccc2)cc1	?	13µM*	/	8	/	/
Cc1cccc(N2CCN(S(=O)(=O)c3c(C(=O)N4CCC(C)CC4)c(C)n(C)c3C)CC2)c1C	-114%	23µM*	/	/	/	/
O=C(Nc1nccs1)c1ccc(Br)c(S(=O)(=O)N2CCOCC2)c1	-1%	?	13µM*	9	?	21µM*
Cc1csc(NC(=O)c2ccccc2)n1	-1%	-22%	-81%	-7	-14%	?
O=C(CCCN1C(=O)/C(=C/c2ccccc2)SC1=S)Nc1ccc(C(=O)O)c(O)c1	6%	-17%	?	10	-29%	10%
CCOC(=O)c1c(C)oc2ccc(OCC(=O)C(C)(C)C)cc12	5%	?	-36%	1	-10%	?
NS(=O)(=O)c1ccc(NC2=CC(=O)C(=O)c3ccccc32)cc1	8.2µM*	2.6µM*	10µM*	-78*	?	10µM*
CCc1nn(CC(=O)Nc2c(C)cccc2C)c(=O)c2cc3sccc3n12	-5%	-17%	/	/	/	/
CCc1ccccc1N1CC(c2nc3ccccc3n2Cc2cccc(C)c2)CC1=O (stereo unspecified)	10µM*	13µM*	/	/	/	/
CCOC(=O)C1CCCN(C(=O)Cn2nc(C)c3c(C)n(-c4ccccc4)nc3c2=O)C1 (stereo unspecified)	6%	10%	-13%	-12	-3%	5%
O=C(NCc1ccccc1)c1ccc(NC(=O)N2CCSc3ncccc32)cc1	-9%	-12%	/	/	/	/
COC(=O)c1ccccc1NC(=O)c1ccc(-c2ccc(Br)cc2)o1	-11%	1.6µM*	16%	22	-4%	?
CC(C)CO/N=C1/C[C@@H](O)[C@@H](O)[C@@H]2[C@@H]3C(=O)N(Cc4ccccc4)C(=O)[C@H]3CC[C@@H]12	/	/	-16%[10 µM]	/	-1%[10 µM]	/
Clc1nc2c(-c3ccccc3)nnn2c2ccccc12	2.6µM*	3.3µM*	-11%	-84*	-11%	?
Nc1c(OS(=O)(=O)c2ccccc2)cccc1OS(=O)(=O)c1ccccc1	-22%	?	/	?	/	/
CCn1c(OC)nc2c1c(=O)n(C)c(=O)n2C	-3%	-16%	-8%	20	-8%	3%
O=C1NC(=S)S/C1=C\c1cc(Cl)cc(Cl)c1O	?	?	/	-2	/	/
Cc1n[nH]c(C)c1N1C(=O)c2cccc3cc(Br)cc(c23)C1=O	?	?	-1%	-21	3%	-2%
COc1ccc(C(=O)N2CCN(c3ccccc3OC)CC2)cc1	-1%	-1%	-1%	7	2%	-2%
O=C(CCOc1ccccc1F)N1CCN(c2ccccc2O)CC1	?	16µM*	?	14	17%[10 µM]	?
CCOC1=C2CN(S(=O)(=O)c3ccc(C)cc3)CC[C@@H]2N(S(=O)(=O)c2ccc(C)cc2)[C@H](c2ccccc2)C1	?	-22%	/	-2	/	/
Cc1ccc(NC(=O)CSc2ccccc2)cc1S(=O)(=O)N1CCOCC1	?	?	/	-1	/	-9%
COc1ccc(C2=CC(c3cc(OC)c(OC)c(OC)c3)NC(=S)N2)cc1 (stereo unspecified)	?	?	13µM*	6	?	-5%
SMILES	TDP1 cell CPT	DT40 TDP1 no CPT	RORgamma inh	IL1B secr inh	Gal4-VP16 FLuc	ELG1 DNA repair
COc1ccccc1CNC(=O)CCC1N=C2c3ccccc3N=C(SCC(=O)Nc3ccc(F)cc3)N2C1=O (stereo unspecified)	-25%	-24%	/	/	/	/
COC(=O)N/N=C(C)/C=C/c1ccccc1	-3%	-1%	/	-11	/	/
COc1ccc(NC(=O)CN(C)C(=O)c2cn(-c3ccccc3)nc2-c2ccc(Cl)cc2)cc1	?	15µM*	/	-60*	/	?
CC(=O)N1c2ccc(S(=O)(=O)N3CCCCC3)cc2CC1C(=O)Nc1ccc(C)cc1 (stereo unspecified)	?	?	1%	-11	-8%	-7%
CCn1cc(CN2CCCC(C(=O)c3ccc(-c4ccccc4)cc3)C2)cn1 (stereo unspecified)	?	26µM*	18%	-90*	-7%	17%
CCOC(=O)Cc1c(C)nc2cc(-c3ccc(C(C)(C)C)cc3)nn2c1C	?	15µM*	/	/	/	/
CCC(=O)c1ccc(OCC(O)CN2CCN(C(c3ccccc3)c3ccccc3)CC2)cc1 (stereo unspecified)	?	?	-2%	?	2%	-14%
C(#Cc1ccccc1)C[N+]1(CC#Cc2cccc3ccccc23)CCOCC1	6.5µM*	4.6µM*	?	-84*	-23%	-5%
O=C(Nc1ccc2ccccc2n1)C1CCCCC1	-24%	?	7%	-16	-14%	?
N=C(N)S/C=C\C(=O)O	16µM*	16µM*	32µM*	/	32µM*	/
CC(C)(C)C1CCc2oc3ccc(NS(=O)(=O)c4cc(Cl)ccc4Cl)cc3c2C1 (stereo unspecified)	26µM*	?	/	/	/	/
Cc1cccc(C)c1NC(=O)COC(=O)c1ccc(N2CCCC2)c([N+](=O)[O-])c1	-9%	?	-11%	2	-9%	1%
COC(=O)C1=C(N)c2ccccc2C1(C#N)c1ccccc1 (stereo unspecified)	-17%	?	11%	-8	16µM*	-15%
CC(CN1CCOCC1)OC(=O)c1ccccc1Cl (stereo unspecified)	13%	0%	-37%	-18	7%	6%
O=C(N/N=C/c1ccc(OC(=O)c2ccccc2)c([N+](=O)[O-])c1)c1ccc(O)cc1	?	-28%	8.9µM*	48	?	-7%
Cc1ccc(-c2nnc(SCC(=O)CC(=O)Nc3ccccc3)n2-c2ccccc2)cc1	-3%	-1%	3.5µM*	-17	?	-11%
N#Cc1ccc(-c2ccc(OCC(O)CN3CCCCC3)cc2)cc1 (stereo unspecified)	23µM*	?	-8%	?	-1%	?
